Experimental data: PubChem BioAssay (Tox21)
Values joined by “and” are separate entries in the source; they are usually repeats but may differ in a detail not shown here. Equal entries are not always repeated. Results filed as inconclusive are left out. Entries that show only a call come without a potency. More than one record can exist for a structure, and the calls need not agree. Active and inactive are the calls of the source. Calls follow the shape of the dose curve; as a rule, active = well fitted cell-killing curve with a large enough effect in the repeat runs; inconclusive = weak or mixed curves; inactive = no such curve, though single readings can be large or run the other way.
Potency is read from the fitted curve at half-maximal effect.

Assay: qHTS assay for identifying genotoxic compounds that show differential cytotoxicity against isogenic chicken DT40 cell lines with known DNA damage response pathways - Rad54/Ku70 mutant cell line (AID 743015); also: nearly all actives have a fitted effect of over 60% in size
Details: DT40 Rad54/Ku70 mutant viability, CellTiter-Glo, 40 h; series mostly up to 66.8 µM; activity change, negative = cytotoxicity: at the top concentration
In the case of `CS(=O)(=O)c1ccc(Cl)cc1`, the Potency is reported as “inactive”.
For `Nc1nc(N)c2nc(-c3ccccc3)c(N)nc2n1`, the Potency was 26.6 µM (active) and 6.94 µM (active) and 21.7 µM (active).
For `C=C(C)CC(C)(C)C`, the Potency was “inactive”.
In the case of `Cc1ncc(CO)c(CO)c1O`, the Potency is reported as “inactive”.
With `O=C1OC(=O)c2c(Cl)c(Cl)c(Cl)c(Cl)c21` the Potency was “inactive”.
In the case of `NC(=O)c1ncn([C@@H]2O[C@H](CO)[C@@H](O)[C@H]2O)n1`, the Potency is reported as 1.68 µM (active) and 4.07 µM (active).
With `CN1CCCC1=O` the Potency was “inactive”.
For `Cc1ccccc1Cl`, the Potency was “inactive”.
In the case of `NCCNCCNCCN`, the “activity change, negative = cytotoxicity” value is reported as -15.9% (inactive).
With `Cc1cc(C)cc(O)c1` the Potency was “inactive”.
For `CCCCCCCCO`, the Potency was “inactive”.
In the case of `Cc1ccc(C(C)C)cc1`, the Potency is reported as “inactive”.
With `Cc1cc(CC(=O)O)n(C)c1C(=O)c1ccc(Cl)cc1` the Potency was “inactive”.
For `NC(N)=S`, the Potency was “inactive”.
For `Nc1cccc(N)n1`, the Potency was “inactive”.
For `Cc1ccccc1C=O`, the Potency was “inactive”.
In the case of `Cc1ccncc1`, the Potency is reported as “inactive”.
With `NC(=O)NC(N)=O` the Potency was “inactive”.
In the case of `CO[Si](CCCNCCN)(OC)OC`, the Potency is reported as “inactive”.
With `CC(=O)OCCC(C)C` the Potency was “inactive”.
For `CN=C(NC#N)NCCSCc1nc[nH]c1C`, the Potency was “inactive and 13.6 µM (active)”.
For `OCC(O)CS` (stereo not drawn), the Potency was “inactive”.
With `O=C1C(N(CO)C(=O)NCO)N(CO)C(=O)N1CO` (stereo not drawn) the Potency was “inactive”.
For `COC(=O)/C=C\C(=O)OC`, the “activity change, negative = cytotoxicity” value was 7.98% (inactive).
In the case of `C[n+]1ccn(CCO)c1`, the Potency is reported as “inactive”.
With `COc1c2ccoc2cc2oc(=O)ccc12` the Potency was “inactive”.
In the case of `CC(=O)C(C)C`, the Potency is reported as “inactive”.
With `c1cnc2c(c1)ccc1cccnc12` the Potency was 1.38 µM (active) and 686 nM (active) and 1.54 µM (active).
